Each structure is given as a SMILES string.

Sequence of Left-right determination factor 2 (Homo sapiens) (O00292 whole entry, looked up): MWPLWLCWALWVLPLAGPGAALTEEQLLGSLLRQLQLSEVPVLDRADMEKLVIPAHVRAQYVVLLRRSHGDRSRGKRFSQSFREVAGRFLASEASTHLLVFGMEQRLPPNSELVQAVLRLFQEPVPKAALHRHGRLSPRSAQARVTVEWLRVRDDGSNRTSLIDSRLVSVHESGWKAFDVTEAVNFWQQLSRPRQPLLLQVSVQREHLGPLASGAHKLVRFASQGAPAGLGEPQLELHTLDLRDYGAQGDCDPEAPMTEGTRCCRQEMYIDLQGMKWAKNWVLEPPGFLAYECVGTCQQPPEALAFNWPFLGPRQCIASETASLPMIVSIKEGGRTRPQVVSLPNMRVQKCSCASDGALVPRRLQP

One assay addresses Left-right determination factor 2 (Homo sapiens) (UniProt O00292). Kind of assay: small molecules binding LEFTY2 protein – biochemical, small-molecule microarray, 635 nm fluorescence scan, primary screen (AID 1110). The conditions noted are these: higher = more signal.
As to `NC(=O)NCC#Cc1ccc2c(c1)[C@]1(C(=O)N2)[C@H](C(=O)Nc2nc3ccccc3s2)[C@H]2C(=O)O[C@H](c3ccccc3)[C@H](c3ccccc3)N2[C@@H]1c1ccc(OCCO)cc1`, the composite z-score is -0.828.
Same read-out and setting: for `CC(C)C(=C=CC[C@@H](O)c1ccccc1OCCO)C[C@@H](O)c1cc(Cl)cc(Cl)c1O` the value was 0.744; for `COC(=O)[C@@H]1N=C(c2ccc(OCCCO)cc2)O[C@@H]1c1ccccc1CN=[N+]=[N-]`, -0.769.
Compound `COc1cc2c(cc1O)C(C1CC1)N(Cc1ccc([N+](=O)[O-])o1)CC2` (configuration not stated) showed a composite z-score of -0.423.
On the same count and under the same terms, for `COc1ccc(NN2C(C(O)c3cc(C(F)(F)F)cc(C(F)(F)F)c3)C=CC3C(=O)N(C4CCCCC4)C(=O)C32)cc1` (configuration not stated) the value was -0.0774; for `C=CCC(OC(C)=O)[C@@H]1[C@@H](N(Cc2ccc(-c3ccccc3)cc2)C(=O)c2ccc(-c3ccccc3)cc2)c2cc(OCCCO)ccc2N1C(=O)c1ccc2ccccc2n1` (some centres not stated), 0.108.
For the compound `O=C(NCC(F)(F)F)[C@@H]1c2ccccc2C(=O)N(CC23CC4CC(CC(C4)C2)C3)[C@H]1c1ccc(CO)cc1`, the composite z-score was determined as 0.355.

For a further assay, the target named is Calmodulin-1 (Homo sapiens) (UniProt P0DP23). Kind of assay: small molecules binding calmodulin-1 with EGTA – biochemical, small-molecule microarray, Cy5-labelled CALM1, profiling panel (AID 1111).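 Note: labelled calmodulin applied in Tris saline Tween buffer holding calcium plus EGTA and DTT.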 The conditions noted are these: Cy5-CALM1 binding fluorescence, higher = more signal.
Consider `COCCOC(=O)N1C(=O)[C@@]2(c3cc(C#CCC(C(=O)OC)C(=O)OC)ccc31)[C@H](c1ccc(OCCO)cc1)N1[C@H](c3ccccc3)[C@H](c3ccccc3)OC(=O)[C@H]1[C@@H]2C(=O)N1CCCCCCC1`, for which the composite z-score was 2.57.
On to `Cc1ccc(S[C@]2(C(=O)NCC(F)(F)F)CC(=O)N(C3CCCCC3)[C@@H]2c2ccc(CO)cc2)cc1`, for which the composite z-score amounted to 1.26.
Same read-out and setting: next, `COCCOC(=O)N1C(=O)[C@@]2(c3ccccc31)[C@H](C(N)=O)[C@H]1C(=O)O[C@H](c3ccccc3)[C@H](c3ccccc3)N1[C@@H]2c1ccc(OCCO)cc1`: 0.68.
On the same count and under the same terms, for `C=CCC(OC(C)=O)[C@@H]1[C@@H](N(Cc2ccc(-c3cccc(C(F)(F)F)c3)o2)C(=O)c2cccc3ccccc23)c2cc(OCCCO)ccc2N1C(=O)c1ccc2ccccc2c1` (some centres not stated) the value was -0.34; for `COc1ccc(NC(=O)O[C@H]2[C@H](OC(=O)Nc3ccc4c(c3)OCO4)[C@H](OC(=O)Nc3ccc4c(c3)OCO4)[C@@H](OC)O[C@@H]2CO)cc1`, 0.888.
Still for that read-out and setting: next, `[N-]=[N+]=NCc1ccccc1C[C@]1(C(=O)N2CCOCC2)N=C(c2ccc(OCCCO)cc2)O[C@H]1c1ccccc1CN=[N+]=[N-]`: 2.49.
For `CCCCC(=C=CC[C@@H](O)c1cccc(OCCO)c1)CCO`, the composite z-score is -0.494.
For `CC(C)C[C@@H]1NC(=O)[C@H]2C[C@@H](C(=O)NCCCCCCNC(=O)CS)[C@@H](c3ccc(O)cc3)N2C1=O`, the composite z-score worked out at 1.56.
On the same count and under the same terms, for `C=CCC(OC(C)=O)[C@@H]1[C@@H](N(Cc2cc3ccccc3o2)C(=O)Cc2ccc(OC)cc2)c2cc(OCCCO)ccc2N1C(=O)Cc1ccc(OC)cc1` (some centres not stated) the value was -0.211.
`COc1ccc([Si](C)(C)[C@H]2[C@H](CCn3cc([C@H](O)c4ccccc4)nn3)O[C@@]3(C(=O)N(c4ccccc4)c4ccccc43)[C@@H]2C)cc1` displayed a composite z-score of -0.0353.
For `Cc1ccccc1C(O)C1C=CC2C(=O)N(c3ccccc3)C(=O)C2N1Nc1ccccc1F` (configuration not stated), the composite z-score was 2.36.
Compound `C=CC[C@@]1(C(=O)N(C)C)N=C(c2ccc(OCCCO)cc2)O[C@@H]1c1ccccc1` came in with a composite z-score of 0.401.
Same read-out and setting: next, `CCCCC(O)C1C=CC2C(=O)N(C)C(=O)C2N1Nc1ccccc1` (configuration not stated): 0.259.
In turn, `COC(=O)C1=CC(CCCO)=CC(c2ccc(CN3CCCC3)cc2)N(Cc2sc3ccccc3c2Cl)C=C1C(=O)OC` (configuration not stated) registered a composite z-score of 2.96.
Still for that read-out and setting: next, `C=C(/C(=C/C[C@@H](OC(C)=O)c1ccccc1OCCO)c1cc(C(=O)OC)ccc1OC)C(C)C`: 0.543; `CCCC=C(CCC)[C@@H](NC(=O)c1ccccc1)c1ccc(C(=O)OC)cc1`: -0.271.
The same measure, in the same setting: next, `COC(=O)[C@@]1(Cc2ccc(OC)cc2)[C@@H]2[C@@H](CC(=O)[C@H]2CC(=O)C(=O)N2CCCC2)CN1C(=O)c1ccccc1`: 2.05; `CCCCCN1CC=CC23O[C@@H]4C=CCOC(=O)[C@@H]4[C@H]2C(=O)N(CCCCCO)[C@@H]3C1=O` (some centres not stated): -0.511.
Compound `COc1ccc(CCNC(=O)[C@@]2(Sc3ccc(C)cc3)CC(=O)N(Cc3cc(C(F)(F)F)cc(C(F)(F)F)c3)[C@@H]2c2ccc(CO)cc2)cc1` gave a composite z-score of -0.615.
Still for that read-out and setting: next, `CN1C(=O)[C@]2(CCC(=O)OC(C)(C)C)N=C(c3ccc(OCCCO)cc3)O[C@@H]2c2ccccc21`: 0.147; `COC(=O)[C@@]1(Cc2ccccc2CN=[N+]=[N-])COC(c2ccc(OCCCO)cc2)=N1`: -0.759; `CCCC[C@H]1OB(O)C[C@H]2C1=C(C)C[C@H]1C(=O)C=CC(=O)[C@H]12`: -0.321.
In the case of `O=C1O[C@H](c2ccccc2)[C@H](c2ccccc2)N2[C@H]1[C@@H](C(=O)NC[C@H](O)c1ccccc1)[C@]1(C(=O)Nc3ccc(C#CCCO)cc31)[C@H]2c1ccccc1OCCO`, the composite z-score was 0.548.
`CCC[C@@H]1[C@@H](Sc2ccccc2)[C@@H](C(=O)O)[C@H](c2ccc(C)cc2)N1S(=O)(=O)c1ccc(C)cc1` had a composite z-score of 1.87.
Consider `CC(C)(C)OC(=O)CC[C@]1(C(=O)N2CCOCC2)N=C(c2ccc(OCCCO)cc2)O[C@H]1c1ccccc1CN=[N+]=[N-]`, for which the composite z-score was determined as 1.27.
In turn, `COC(=O)[C@@]1(Cc2ccc(F)cc2)[C@H]2c3cc(C(=O)N(C)C)n(CCN4CCOCC4)c3C[C@H]2CN1C(=O)c1ccccc1` yielded a composite z-score of 0.639.
`O=C1OCCC/C=C\[C@H]2OC34C=CCN(Cc5ccccc5)C(=O)[C@H]3N(CCCCCO)C(=O)[C@@H]4C12` (some centres not stated) had a composite z-score of -1.
Take `CCOC(=O)C[C@H]1[C@H](OC(=O)c2ccc(C(=O)c3ccccc3)cc2)[C@@H](NC(=O)c2ccc3ccccc3c2)c2cc(OCCCO)ccc2N1C(=O)c1ccc2ccccc2n1`: the composite z-score turned out to be 0.794.
`NC(=O)NCC#Cc1ccc2c(c1)[C@]1(C(=O)N2)[C@H](C(=O)Nc2nc3ccccc3s2)[C@H]2C(=O)O[C@H](c3ccccc3)[C@H](c3ccccc3)N2[C@@H]1c1ccc(OCCO)cc1` came in with a composite z-score of 0.84.
In the case of `CC(C)C(=C=CC[C@@H](O)c1ccccc1OCCO)C[C@@H](O)c1cc(Cl)cc(Cl)c1O`, the composite z-score came to 0.341.
In turn, `COC(=O)[C@@H]1N=C(c2ccc(OCCCO)cc2)O[C@@H]1c1ccccc1CN=[N+]=[N-]` had a composite z-score of 0.393.
On the same count and under the same terms, for `COc1cc2c(cc1O)C(C1CC1)N(Cc1ccc([N+](=O)[O-])o1)CC2` (configuration not stated) the value was 1.82; for `COc1ccc(NN2C(C(O)c3cc(C(F)(F)F)cc(C(F)(F)F)c3)C=CC3C(=O)N(C4CCCCC4)C(=O)C32)cc1` (configuration not stated), 1.66; for `C=CCC(OC(C)=O)[C@@H]1[C@@H](N(Cc2ccc(-c3ccccc3)cc2)C(=O)c2ccc(-c3ccccc3)cc2)c2cc(OCCCO)ccc2N1C(=O)c1ccc2ccccc2n1` (some centres not stated), 0.19.
The same measure, in the same setting: for `O=C(NCC(F)(F)F)[C@@H]1c2ccccc2C(=O)N(CC23CC4CC(CC(C4)C2)C3)[C@H]1c1ccc(CO)cc1` the value was 0.579.

The values above are taken from PubChem BioAssay.
